High-throughput results: PubChem, National Center for Advancing Translational Sciences (NCATS)
TDP1 cell noCPT: qHTS for Inhibitors of human tyrosyl-DNA phosphodiesterase 1 (TDP1): qHTS in cells in absence of CPT; DT40 Tdp1-/- hTDP1 cells, no CPT, ATP luminescence, 48 h; Potency, µM (series often up to 46.2 µM), for the others: top-dose activity change, negative = growth inhibition, usual class: inhibitors; hit rate 15% among 420,000; note: % is set by controls: 0 for no effect and ±100 for the full control effect; nearly all actives have a fitted effect of over 55% in size
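Camptothecin absent (DMSO only). Human TDP1-complemented DT40 knockout cells, 400 cells/well, 37 °C for minimum 48 hr; ATP measured via CellTiter-Glo, 30 min dark incubation, luminescence.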
TDP1 cell CPT: DT40-hTDP1 cell growth loss with CPT; chicken DT40 Tdp1-/-;hTDP1 cells + 20 nM CPT, ATP luminescence, 48 h; Potency, µM (doses to about 46.2 µM), inactives show at the highest dose activity change, negative = growth inhibition, actives largely listed as inhibitors; hit rate 12% among 420,000; AID 686979; note: % is set by controls: 0 for no effect and ±100 for the full control effect; nearly all actives have a fitted effect of over 55% in size
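Chicken DT40 Tdp1-/- cells stably complemented with human TDP1 were seeded at 400 cells/well in medium containing 20 nM camptothecin, exposed to pin-transferred compounds, and grown at 37 °C for at least 48 hr. Viability was read as ATP luminescence.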
TGFb SMAD3 inh: inhibitors of TGF-b signaling. Potency, µM (highest dose often 46.1 µM), for the others: top-dose activity, negative = inhibition, usual class: inhibitors. HepG2 CAGA-GFP TGF-b/SMAD3 reporter, GFP fluorescence, 18 h; TGF-beta stimulated, 500 pg/mL final. hit rate 1.2% among 410,000; note: % is set by controls: 0 for no effect and ±100 for the full control effect; nearly all actives have a fitted effect of over 65% in size
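HEPG2 CAGA-GFP cells (1000/well, DMEM with 1% FBS) were pre-incubated 2 h at 37 degrees C, given compound by pin tool, then stimulated with TGF-beta at 500 pg/mL final for 18 h before per-cell GFP fluorescence imaging.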
ATXN2 expr inh: inhibitors of ATXN2 expression. HEK-293 ATXN2-luciferase reporter, luminescence, 24 h. Potency, µM (doses to about 57 µM), for inactives: top-dose activity change, negative = inhibition, most hits filed as inhibitors. hit rate 0.72% among 360,000. AID 1745845; note: % is set by controls: 0 for no effect and ±100 for the full control effect; nearly all actives have a fitted effect of over 55% in size
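ATXN2-luciferase reporter cells (luciferase flanked by upstream and downstream ATXN2 gene portions) were treated 24 h at 37 °C with compounds at up to 57 uM. SteadyGlo luminescence gave expression; GF-AFC fluorescence gave viability.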
ATXN viability: reduces viability in counter-screen for ATXN expression inhibitors; S2 cells (HEK-293 line with an ATXN2-luciferase reporter) viability, CellTiter-Fluor protease fluorescence, 24 h; Potency, µM (doses to about 56.7 µM), hits mostly cytotoxic; hit rate 0.49% among 400,000; note: nearly all actives have a fitted effect of over 40% in size
HepG2 viability: counter-screen for TGF-b inhibitors: cytotoxicity in HepG2 cells. HepG2 CAGA-GFP viability, ATP luminescence, 18 h. Potency, µM (highest dose often 46.1 µM), for the others: top-dose activity change, negative = cytotoxicity, most hits filed as cytotoxic. hit rate 0.76% among 410,000
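HepG2 CAGA-GFP cells (1000/well, DMEM with 1% FBS) received compound, then TGF-beta at 500 pg/mL final, and were incubated 18 hours at 37 degrees C. Viability was read by CellTiter-Glo luminescence. Media-only wells were set as complete cell-killing and DMSO as no toxicity.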
Active calls of the source: *; i = inactive; ? = inconclusive; / = not tested or not shown; [ ] = remark or other dose. Compounds with a hit are over-represented: about 17% of the library has one in this group of screens. Calls come from the whole dose curve; as a rule, active = well fitted curve in the direction sought with a large enough effect; inconclusive = small, poorly fitted or top-dose-only effect, or another doubt; inactive = no such curve, though single readings can be large; an effect the other way counts as inactive or inconclusive. Potency is the fitted concentration of half-maximal effect.

SMILES	TDP1 cell noCPT	TDP1 cell CPT	TGFb SMAD3 inh	ATXN2 expr inh	ATXN viability	HepG2 viability
OCCN1CCN(c2ncnc3c2ncn3[C@H]2CN(Cc3ccc(F)cc3)C[C@@H](CO)O2)CC1	?	?	0%	-8%	i	1%
O=C1CCCN1CC(=O)N1CCCC(N2CCN(c3cccc(Cl)c3)CC2)C1 (stereo not drawn)	-3%	-17%	-15%	6%	i	-11%
COc1ccc(/C=C/c2onc(C)c2S(=O)(=O)N2CCC(C(=O)N3CCCCCC3)CC2)cc1	?	?	?	-20%	i	-20%
COCCCNC(=O)CCC(=O)N1Cc2cccc(OC)c2Oc2ncccc21	-7%	-8%	1%	4%	i	-5%
Cc1ccc(NC(=O)CCS(=O)(=O)c2ccc(Br)s2)cc1	?	-21%	-14%	-24%	i	-9%
Cc1cccc(Cn2c(=O)n(CCC(=O)NCc3ccc4c(c3)OCO4)c(=O)c3sccc32)c1	-21%	-3%	1%	/	/	1%
COc1ccc(NC(=O)c2ccc(CN3CCc4ccccc4C3)cc2)c(OC)c1	?	23µM*	-29%	-23%	i	-8%
CCCOC(=O)c1cccc(NC(=O)c2cccnc2)c1	5.8µM*	9.2µM*	-16%	3%	i	9%
COc1ccc(C2/C=C\CC(OCc3ccccc3)CC(=O)N2Cc2cccc(F)c2)cc1 (stereo not drawn)	21µM*	18µM*	?	?	i	-26%
CCOc1ccc(-c2cc3nc(C4CCN(C(=O)OC(C)(C)C)CC4)c(C(=O)Nc4cccc(C(F)(F)F)c4)cn3n2)cc1	?	16µM*	-1%	15%	i	-10%
O=C(NCc1cccnc1)/C(=C/c1ccc(Cl)cc1)NC(=O)c1ccccc1	-24%	23µM*	8%	-14%	i	19%
CN1CCN(c2ncnc3c2ncn3[C@H]2CN(Cc3ccc(-c4ccccc4)cc3)C[C@@H](CO)O2)CC1	?	?	?	?	?	11µM*
COc1cccc2c(=O)cc(C)n(CC(=O)Nc3ccc(C)c(C)c3)c12	15µM*	?	-5%	-13%	i	-40%
CCOc1ccc2c(c1)n([O-])c1c([n+]2=O)CCCC1	?	13µM*	-3%	12%	i	0%
O=C1ON=C(c2ccccc2)/C1=C/c1ccccc1	-33%	0%	1%	/	i	7%
Cc1c(C(=O)NCCN2CCOCC2)cnn1-c1nccc(-c2cc3ccccc3o2)n1	-18%	-17%	/	/	i	/
COc1ccc(CC(=O)NCCC2=CCCCC2)cc1	2%	-17%	-13%	3%	i	-10%
O=C(NCc1cccc(F)c1)C1=Cc2cc(Br)ccc2OC1	?	?	?	?	?	-24%
COc1ccc(C(=O)Nc2ccc(NC(=O)c3cc(OC)c(OC)c(OC)c3)cn2)cc1	-21%	?	0%	-15%	i	5%
CCOc1[nH]n(-c2ccccc2)c(=O)c1C=Nc1ccc(Cl)cc1	15µM*	?	9%	-12%	i	-16%
O=C1C=C(c2ccc(CO)cc2)C[C@@H](c2ccc(F)cc2)C1	23µM*	-29%	?	-12%	i	-25%
O=C(Nc1nc2ccccc2s1)c1ccc(N2CCCCC2)c([N+](=O)[O-])c1	15µM*	23µM*	-11%	0%	?	1%
O=C1N/C(=N/N=C/c2ccco2)SC1Cc1ccccc1 (stereo not drawn)	?	-18%	-3%	/	?	1%
C/C(=N/NC(=O)CNC(=O)C(c1ccccc1)c1ccccc1)c1ccco1	1%	4%	3%	10%	i	13%
N#Cc1cn(-c2cccc(C(F)(F)F)c2)c(=O)[nH]c1=O	-4%	8%	3%	5%	i	-11%
SMILES	TDP1 cell noCPT	TDP1 cell CPT	TGFb SMAD3 inh	ATXN2 expr inh	ATXN viability	HepG2 viability
CCOc1ccccc1-c1nn2c(Cc3ccccc3)nnc2s1	-25%	-29%	?	-12%	i	13µM*
O=C(Nc1ccc(Cl)c(Cl)c1)Nc1nnc(CSc2ccccc2)s1	5.2µM*	2.6µM*	?	?	?	-5%
Cc1nc(N2CCOCC2)c2c(C)c(C(=O)Nc3ccc(F)cc3Cl)sc2n1	1%	-9%	15%	-3%	?	11%
Cc1ncc2c(c1CNC(=O)c1ccccc1F)CCN(C(=O)c1ccccc1-n1cccn1)C2	-29%	11%[9.04 µM]	/	/	i	/
O=C(c1ccccn1)N1CCN(c2cccc(C(F)(F)F)c2)CC1	-13%	-28%	28%	/	?	6%
CCO[C@H]1OC(C(=O)NCc2ccccc2)=C[C@@H](C2CCCCC2)[C@@H]1CCCO	16µM*	18µM*	?	9%	?	-15%
CCCCCCCCNS(=O)(=O)CCNCCCC	16µM*	?	?	-8%	i	-45%
Cn1c2ccccc2c2nnc(SCC(=O)NC3CCCC3)nc21	?	-2%	6%	-2%	i	8%
O=C1CCC(C(=O)Nc2ccccc2N2CCCC2)=NN1	-21%	-5%	-4%	-7%	i	17%
CC(=O)c1ccc(NC(=S)N2CCN(c3ccccn3)CC2)cc1	?	?	18%	-17%	i	9%
NC(=O)[C@@H]1CCCN1C(=O)c1ccc2nc(Cc3cccc(Cl)c3)oc2c1	11%	-23%	0%	-10%	i	8%
Cn1c(O)c(N=NC(=S)Nc2ccccc2F)c2cc(S(=O)(=O)N3CCOCC3)ccc21	5.8µM*	5.2µM*	?	-26%[11.3 µM]	?	-4%
ClCc1ncc(-c2ccc(Cl)cc2)o1	16µM*	15µM*	8%	8%	i	-9%
COc1cc2c(cc1OC)C1(Nc3c-2c(C)nn3-c2ccccc2)C(=O)Nc2ccccc21 (stereo not drawn)	-26%	-22%	-4%	1%	i	-16%
Cc1cc(NC(=O)CN2CCOCC2)n(-c2nc3ccccc3s2)n1	21µM*	15µM*	?	-9%	?	-15%
O=[N+]([O-])c1cccc2ccc(/C=C/c3cccc(Br)c3)nc12	?	-7%	-11%	16%	i	-23%
COC(=O)c1ccccc1NC(=S)N(Cc1ccc2c(c1)OCO2)Cc1cc2cc(C)ccc2[nH]c1=O	?	21µM*	?	3%	i	-24%
